± gives the standard deviation.
system: Jurkat; assay: mean cell size (FSC-A) relative to DMSO control (fraction of control); higher = larger cells; settings: 48 h
Outline: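 Jurkat cells at 600 cells/µl were incubated for 1 h and then treated for 48h with the Enzo Screen-Well FDA Approved Drug Library v2.0 at 25µM, with DMSO at 0.9% (v/v) final. Compounds that reduced counts below 20% of controls were retested in 10-fold dilutions down to 25nM. Cell count and mean cell size, taken as forward scatter area, were measured by flow cytometry relative to solvent-only controls. Each plate carried 6-12 controls, and values are means of 3 biological replicates.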

Structure (SMILES)	mean cell size
CC(C)OC(=O)CCC/C=C\C[C@@H]1[C@@H](CC[C@@H](O)CCc2ccccc2)[C@H](O)C[C@@H]1O [Latanoprost] (concentration: 25 µM)	0.981 ± 0.046
CC(C)Cc1ccc(C(C)C(=O)O)cc1 (centres undefined) [Ibuprofen] (concentration: 25 µM)	0.955 ± 0.011
Cc1nc(-c2ccc(OCC(C)C)c(C#N)c2)sc1C(=O)O [Febuxostat] (concentration: 25 µM)	1 ± 0.024
C[C@H]1O[C@H](O[C@H]2[C@H](O)[C@@H](O)[C@@H](O[C@@H]([C@H](O)[C@@H](O)C=O)[C@H](O)CO)O[C@@H]2CO)[C@H](O)[C@@H](O)[C@@H]1N[C@H]1C=C(CO)[C@@H](O)[C@H](O)[C@H]1O [Acarbose] (concentration: 25 µM)	1.04 ± 0.047

— the supplement of paper PMC4709259
